Compound activity (PubChem BioAssay)
Vif-APOBEC3F blk – qHTS for Inhibitors of Vif-A3F Interactions: qHTS; Potency, µM (series often up to 46.1 µM), for the others: at the top dose activity, negative = active; hit rate 0.2% among 390,000; HeLa A3F-eYFP + Vif (tagged APOBEC3F with the HIV-1 protein that degrades it), YFP fluorescence increase; AID 602313, 2012; note: potency is the fitted concentration of half-maximal effect; % of control where 0% means no effect; nearly all actives have a fitted effect of over 65% in size
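HeLa cells stably expressing Vif plus C-terminally eYFP-tagged A3F were seeded, incubated overnight at 37 deg C, dosed with compound, incubated overnight again at 37 deg C. Yellow fluorescence (Ex 488/Em 500-530) reported blocked Vif-mediated A3F-eYFP degradation.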
TRPML1 blocker – qHTS for Inhibitors of the Human Mucolipin Transient Receptor Potential 1 (TRPML1); TRPML1-inducible cells, Ca2+ dye fluorescence, FDSS; active compounds read low; inhibition of EC80 agonist-evoked calcium signal; activity change, negative = inhibition, % (no concentration beside the values); hit rate 0.02% among 390,000; AID 624415, 2012; in the data active = activity change below about -50%; inconclusive = between about -30% and that limit;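 note: stimulus is agonist 54-4 at its EC80 concentration; % is set by controls: 0 for no effect and ±100 for the full control effect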
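Tet-induced TRPML1-DL cells loaded with Ca8 no-wash calcium dye were read kinetically on FDSS. Compound addition was followed by EC80 agonist 54-4 (4 uM final); inhibition was read over 110 s.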
ALOX12 inh – Primary qHTS assay for inhibitors of human arachidonate 12S-lipoxygenase (ALOX12): Round 2; Polyunsaturated fatty acid lipoxygenase ALOX12 (Homo sapiens), P18054; purified 12hLO, xylenol orange hydroperoxide absorbance; Potency, µM (highest dose often 108 µM), without a hit: at the top dose activity change, negative = inhibition, usual class: inhibitors; hit rate 1.1% among 580,000; AID 1671190, 2021; note: potency is the fitted concentration of half-maximal effect; % is set by controls: 0 for no effect and ±100 for the full control effect
Target sequence (P18054 whole entry, looked up): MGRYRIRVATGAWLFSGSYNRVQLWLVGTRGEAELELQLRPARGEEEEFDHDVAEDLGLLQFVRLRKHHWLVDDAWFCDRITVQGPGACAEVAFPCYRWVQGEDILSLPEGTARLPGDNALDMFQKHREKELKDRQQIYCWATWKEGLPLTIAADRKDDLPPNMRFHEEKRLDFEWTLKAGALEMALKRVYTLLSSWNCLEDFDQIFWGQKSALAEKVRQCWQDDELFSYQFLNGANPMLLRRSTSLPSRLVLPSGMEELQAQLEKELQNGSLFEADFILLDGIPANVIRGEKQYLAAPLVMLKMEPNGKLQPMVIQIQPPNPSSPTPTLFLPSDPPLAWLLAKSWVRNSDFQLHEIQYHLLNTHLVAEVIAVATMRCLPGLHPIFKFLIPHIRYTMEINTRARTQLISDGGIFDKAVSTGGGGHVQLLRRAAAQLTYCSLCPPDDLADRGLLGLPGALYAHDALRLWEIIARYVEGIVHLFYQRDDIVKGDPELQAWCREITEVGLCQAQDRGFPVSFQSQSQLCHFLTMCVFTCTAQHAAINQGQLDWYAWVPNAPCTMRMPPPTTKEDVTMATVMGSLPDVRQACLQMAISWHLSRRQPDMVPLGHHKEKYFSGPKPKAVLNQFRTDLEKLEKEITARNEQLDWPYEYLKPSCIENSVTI
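Hydroperoxide product was detected by ferrous iron/xylenol orange as the 573 to 405 nm absorbance ratio. Arachidonic acid at 40 uM (final) was turned over for 30 min at room temperature by 150 nM human 12hLO, pH 7.0 Hepes buffer, after 15 min compound preincubation.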
Glioma ERSR ind – qHTS for Inducers of the Endoplasmic Reticulum Stress Response (ERSR) in Human Glioma: qHTS; U87-MG GRP78 promoter luciferase reporter, 16 h; Potency, µM, inactives show at the top dose activation, actives largely listed as activators; hit rate 0.02% among 420,000; AID 602332, 2012; note: potency is the fitted concentration of half-maximal effect; series mostly up to about 76 µM; % of control where 0% means no effect; nearly all actives have a fitted effect of over 35% in size
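ERSR induction read as luciferase luminescence (Bright-Glo, 10 min at room temperature) in stably transfected human U87-MG glioma cells exposed to compounds for 16 h, using GRP78 as sensor.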
Vif-A3G inh – qHTS for Inhibitors of Vif-A3G Interactions: qHTS; hit rate 0.076% among 410,000; Potency, µM (highest dose often 46.1 µM), without a hit: at the top dose activity, negative = active, usual class: inhibitors; DNA dC->dU-editing enzyme APOBEC-3G (Homo sapiens), Q9HC16; HeLa A3G-eYFP + Vif (tagged APOBEC3G with the HIV-1 protein that degrades it), YFP fluorescence, overnight; note: potency is the fitted concentration of half-maximal effect; % is set by controls: 0 for no effect and ±100 for the full control effect; nearly all actives have a fitted effect of over 60% in size
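HeLa cells stably expressing Vif and C-terminally eYFP-tagged A3G, seeded overnight at 37 deg C, then exposed to compound by pintool overnight at 37 deg C. Rise in yellow fluorescence (Ex 488/Em 500-530, Acumen) marks blocked Vif-driven A3G degradation.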
TRPML1 ag – qHTS for Agonists of the Human Mucolipin Transient Receptor Potential 1 (TRPML1); Mucolipin-1 (Homo sapiens), Q9GZU1; activation, % (no concentration beside the values); TRPML1-expressing cells, Ca2+ dye fluorescence, FDSS; hit rate 0.12% among 410,000; in the data active = activation above about 50%; inconclusive = mostly about 30% to 49%; note: 0% is about no effect
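Cells: TRPML1-DL, 1X Tet inducer, ~16 h at 37 degrees C/5% CO2. Dye: ABD Ca8 no-wash + quencher, 45-90 min RT. Read: 10 s baseline, compound add, 110 s agonist phase; 54-4 EC80 (4uM final), 110 s antagonist phase.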
* hit, by the source's call; ? = inconclusive; / = no result shown; ! = not confirmed by another sample; [ ] = dose if it differs, or a comment. Hits are enriched below; roughly 1.3% of the tested compounds scored in any of these assays. Unless noted, calls come from the whole dose curve; as a rule, active = well fitted curve in the direction sought with a large enough effect; inconclusive = small, poorly fitted or top-dose-only effect, or another doubt; inactive = no such curve, though single readings can be large; an effect the other way counts as inactive or inconclusive.

SMILES	Vif-APOBEC3F blk	TRPML1 blocker	ALOX12 inh	Glioma ERSR ind	Vif-A3G inh	TRPML1 ag
OC(CNCCc1ccc(C(F)(F)F)cc1)COC(c1ccccc1)c1ccccc1 (stereo not drawn)	1%	/	14µM*	-17%	-4%	/
CCc1ccc(C(=O)NC(=S)Nc2ccc(N3CCOCC3)cc2)cc1	10µM*	4	22µM*	-4%	1%	1
O=C(COc1ncnc2ccccc12)Nc1ccc(F)c(F)c1F	/	/	4%	/	/	/
CN(C)c1ccc(-c2noc([C@@H]3CCCN3Cc3cnc4ccccc4c3)n2)cn1	/	/	-55%[176 µM]	/	/	/
Cc1ccc(C(O)CNC(=O)c2cccc(C)c2)cc1 (stereo not drawn)	/	/	39%	/	/	/
CCN1C(=S)N[C@@H](c2cccc(F)c2)C(C(=O)OC)=C1C	7%	1	?	-1%	-1%	1
COc1ccc(CN2CCN(Cc3c[nH]c4ccccc34)CC2)cc1OC	-11%	22	1.1µM*	-3%	0%	0
O=S(=O)(c1ccccc1)c1nc(Nc2cccc(O)c2)sc1Cl	-7%	?	35µM*	-3%	-6%	1
Cc1c(CC(=O)O)c(=O)oc2cc(OCc3ccc(F)cc3)ccc12	/	/	-2%	/	/	/
Cc1ccc(C(=O)COc2ccc(C3CCCCC3)cc2)cc1	/	/	-7%	/	/	/
COc1ccc(-n2nnnc2SCC(=O)c2ccc(O)c(O)c2)cc1	-5%	10	4.5µM*	-1%	0%	3
COc1ccccc1-n1ccnc1SCC(=O)Nc1nc(C)cs1	/	/	-2%	/	/	/
C/C(CC(=O)Nc1cc(Cl)ccc1Cl)=N\NC(N)=S	0%	-12	?	-5%	-1%	1
O=[N+]([O-])c1ccccc1-c1ccc(C(=S)N2CCCC2)o1	-16%	-5	40µM*	10%	-7%	5
CCCCn1c(=O)[nH]c(=O)c2c1nc(CCC(=O)NCc1cccc(OC)c1)n2CC(C)C	/	/	-12%	/	/	/
O=C(O)c1cc2ccc(Br)cc2[nH]1	/	/	18µM*	/	/	/
Cc1cccc2c(-c3ccccc3)cc(=O)[nH]c12	-11%	11	0%	-3%	0%	-1
Cc1ccc(CN(C)Cc2ccc(C#N)cc2)o1	/	/	-1%	/	/	/
COc1ccc(S(=O)(=O)Nc2c(NC3CCCC3)c3ccccc3oc2=O)cc1OC	/	/	-3%	/	/	/
CCCc1noc(-c2ccn3c(CNC(=O)Cc4cccc(F)c4)nnc3c2)n1	/	/	1%	/	/	/
CCN1c2cc(C(=O)Nc3ccc4c(c3)CCC4)ccc2C(=O)N2CCCCC21 (stereo not drawn)	/	/	-13%	/	/	/
Cc1cccnc1NC(=S)Nc1ccc(Br)cc1Cl	-3%	10	11µM*	-3%	-4%	2
Cc1nc2cc(NC(=O)C(C)Oc3ccc(F)cc3)ccc2o1 (stereo not drawn)	/	/	7%	/	/	/
CCc1ccc(NC(=O)Nc2ccc3sc(NC(C)=O)nc3c2)cc1	/	/	7.1µM*	/	/	/
Clc1ccccc1-c1cncnc1NCc1cccs1	/	/	35µM*	-1%	/	/
O=C1c2ccccc2NC(c2ccc(-c3cccc([N+](=O)[O-])c3)o2)N1O (stereo not drawn)	-15%	16	?	0%	-13%	1
Cc1cc(C)nc(NCC(O)CNc2ccccc2Cl)n1 (stereo not drawn)	7%	-8	40µM*	-3%	1%	-1
